Laboratory results from PubChem BioAssay (NCATS).
Where “and” joins values, the source holds several entries; their conditions need not be identical. Identical values can stand only once. Results filed as inconclusive are left out. Calls of active or inactive are those of the source. Unless noted, calls follow the shape of the dose curve; as a rule, active = well fitted curve in the direction sought with a large enough effect; inconclusive = small, poorly fitted or top-dose-only effect, or another doubt; inactive = no such curve, though single readings can be large; an effect the other way counts as inactive or inconclusive.

Key:
[1] = Cell Viability - BJ (AID 421; calls by dose curve;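 also: potency is read from the fitted curve at half-maximal effect; cells exposed to compound for 40 hours at 37 °C before readout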); conditions: BJ fibroblast viability, qHTS
Summary of the method: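 Luminescent ATP signal (CellTiter-Glo, 20 min at room temperature) served as the read-out of viable BJ cells after 40 hours of compound treatment. Responses were scaled between DMSO and 100 uM tamoxifen, and AC50 values were obtained by Hill modeling.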

[2] = Cell Viability - HepG2 (AID 433; calls by dose curve;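 also: potency is read from the fitted curve at half-maximal effect; potency for ATP loss meaning cytotoxicity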); conditions: qHTS
Summary of the method: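 HepG2 hepatocellular carcinoma cells (1500/well) were treated with compounds for 40 h at 37 °C in complete medium; intracellular ATP was read by CellTiter-Glo luminescence. Data were normalized to DMSO and 100 uM tamoxifen, and AC50 came from Hill fits.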

[3] = Cell Viability - MRC5 (AID 434; calls by dose curve;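 also: potency is read from the fitted curve at half-maximal effect; cells exposed to compound for 40 hours at 37 °C; potency reflects cytotoxicity seen as loss of intracellular ATP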); conditions: MRC5 lung fibroblast viability, qHTS
Summary of the method: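 Decrease in intracellular ATP, quantified by luciferase light output, reflects compound toxicity toward MRC5 cells exposed for 40 hr in complete culture medium. Concentration-response curves, scaled between DMSO and 100 uM tamoxifen, gave AC50 values.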

[4] = Cell Viability - N2a (AID 540); conditions: N2a mouse neuroblastoma cell viability; at 92.2 µM (top of the series);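 also: plate controls were DMSO alone for no effect and tamoxifen control for full effect; nearly all actives have a fitted effect of over 45% in size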
Summary of the method: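 CellTiter-Glo ATP luminescence, read 20 min after reagent at room temperature, reported viability following 40 h compound treatment at 37 °C. N2a mouse neuroblastoma cells seeded 1500/well; Hill equation gave AC50.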

[5] = Cell Viability - HUV-EC-C (AID 542); conditions: HUV-EC-C endothelial cell viability, qHTS; series mostly up to 92.2 µM; also: % is scaled to controls: 0 for no effect and ±100 for the full control effect; nearly all actives have a fitted effect of over 35% in size
Summary of the method: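 CellTiter-Glo luminescence measured ATP loss in HUV-EC-C cells (1000/well) after 40 hr compound exposure at 37 °C, in complete culture medium. Concentration-response data were Hill-fitted to give AC50.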

[6] = Cell Viability - SH-SY5Y (AID 544); conditions: SH-SY5Y neuroblastoma cell viability; viability change, negative = cytotoxic: at 92.2 µM (top of the series); also: nearly all actives have a fitted effect of over 55% in size
Summary of the method: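 Cytotoxicity measured via ATP-dependent luciferase luminescence (CellTiter-Glo) following 40 h, 37 °C exposure of 1500 SH-SY5Y cells per well. Concentration-response data were fitted with the standard Hill equation to give AC50.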

[7] = Cell Viability - Renal Proximal Tubule (AID 545); conditions: renal proximal tubule cells viability; at 91.7 µM (top of the series), primary cells of rat origin unless noted; also: nearly all actives have a fitted effect of over 40% in size
Summary of the method: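 Primary rat renal proximal tubule cells (1000/well) were treated with compounds for 40 hr at 37 °C in complete medium. Intracellular ATP was measured by CellTiter-Glo luminescence, and AC50 values came from Hill-equation fits of concentration-response data.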

[8] = Cellular Toxicity (caspase-3) Jurkat (AID 655); conditions: Jurkat caspase-3 activation, luminescence, DMSO = 0%, tamoxifen = 100%; at 92.2 µM (top of the series);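 also: cells exposed to compound for 16 h at 37 °C before reading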
Summary of the method: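 Jurkat cells (5000/well) in complete medium were treated with compounds for 16 hr at 37 °C, then Caspase-Glo 3/7 luminescence was read after 20 min at room temperature. Data normalized to DMSO (basal) and 100 uM tamoxifen (100%); AC50 from Hill fit.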

[9] = Cellular Toxicity (caspase-3) HUV-EC-C (AID 656); conditions: HUV-EC-C cells, caspase-3 activation (apoptosis), vehicle = 0, 100 µM tamoxifen = 100%; series mostly up to 92.2 µM
Summary of the method: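 HUV-EC-C endothelial cells, 1000/well, were pre-incubated 5 hr at 37°C, then exposed to compounds for 16 hr at 37°C. Caspase-Glo 3/7 luminescence was read after 20 min at room temperature. AC50 came from Hill fits, normalized to DMSO and 100 uM tamoxifen.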

[10] = Cellular Toxicity (caspase-3) SHSY5Y (AID 657); conditions: SH-SY5Y caspase-3 activation, DMSO zero, 10 µM staurosporine = 100%; series mostly up to 91.7 µM
Summary of the method: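 SH-SY5Y human neuroblastoma cells (1500/well) were treated with compounds for 16 h at 37 °C, then Caspase-Glo 3/7 luminescence was read after 1 h at room temperature. Data normalized to DMSO and 10 uM staurosporine; AC50 from Hill fits.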

[11] = Cellular Toxicity (caspase-3) BJ (AID 658); conditions: BJ fibroblasts, luminescence, normalized: DMSO 0%, staurosporine 100%; series mostly up to 91.7 µM
Summary of the method: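 Plated BJ cells (1000/well) rested 5 hr, received compound for 16 hr at 37 °C, then Caspase-Glo 3/7 reagent for 1 hr at room temperature before luminescence reading.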

[12] = Cellular Toxicity (caspase-3) MRC-5 (AID 659); conditions: MRC-5 cells, luminescence, normalized: DMSO 0%, 10 µM staurosporine 100%; series mostly up to 91.7 µM
Summary of the method: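 Apoptosis readout in MRC-5 cells: luciferase light generated after caspase 3/7 cleaves a peptide-aminoluciferin substrate, measured post 16 hr compound incubation at 37 °C.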

[13] = Cellular Toxicity (caspase-3) SK-N-SH (AID 661); conditions: SK-N-SH caspase-3 activation, qHTS, DMSO as zero, staurosporine as full; series mostly up to 91.7 µM
Summary of the method: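 Caspase 3/7 activation was read by luminogenic substrate cleavage after 16 hour treatment of SK-N-SH cells. Signal was scaled between DMSO and 10 uM staurosporine, and concentration-response data were fitted with the Hill equation for AC50.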

[14] = Cellular Toxicity (caspase-3) H-4-II-E (AID 663); conditions: H-4-II-E rat hepatoma, scaled: DMSO 0%, 100 µM tamoxifen 100%; series mostly up to 92.2 µM;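 also: cells exposed to compound for 16 hr before readout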
Summary of the method: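 Caspase 3/7 activation measured in H-4-II-E cells in complete culture medium after 16 hr treatment at 37 °C, using luciferase-coupled substrate readout; AC50 values come from Hill-equation fits of normalized concentration-response data.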

[15] = Cellular Toxicity (caspase-3) Renal Proximal Tubule (AID 667); conditions: renal proximal tubule cells; at 91.7 µM (top of the series), primary cells freshly taken from rat, solvent-only wells 0%, staurosporine 100% unless noted;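 also: cells exposed to compound for 16 hours at 37 °C before detection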
Summary of the method: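 Primary rat proximal tubule cells, 1000/well, 5 h plating at 37 °C, then compound 16 h at 37 °C. Caspase-Glo 3/7 reagent, 1 h RT, luminescence. Normalized to DMSO (basal) and 10 uM staurosporine (100%); Hill-fit AC50.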

[16] = qHTS Assay for Identification of Small Molecule Inducers of Hypoxia Response (AID 2120; active = well fitted curve in the direction sought with a large enough effect in the signal ratio, with a control signal flat, not every such curve was filed as active; the % refers to the signal ratio; also: 0% is about no effect); conditions: hypoxia response reporter cells, beta-lactamase ratio readout; series mostly up to 104 µM
Summary of the method: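 Reporter induction read as the CCF4 blue/green (460nm/530nm) emission ratio after 2.5 h dye loading at room temperature. ME-180 HRE-beta-lactamase cells received titrated compounds for 17 h at 37 degrees Celsius; AC50 values derived.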

[17] = qHTS assay for small molecule agonists of the antioxidant response element (ARE) signaling pathway measured by Nrf2-dependant transcriptional activity - cell viability counter screen (AID 720653; active = well fitted curve in the direction sought with a large enough effect in the repeat runs; an effect the other way counts as inactive or inconclusive; also: % is scaled to controls: 0 for no effect and ±100 for the full control effect); conditions: ARE-bla HepG2 viability, CellTiter-Glo ATP luminescence, 16 h; stronger effect = lower value
Summary of the method: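 ARE-bla HepG2 cells (2,000/well) rested 5 hrs at 37C/5% CO2, then exposed to compounds in DMSO for 16 hrs. Viability was read in the same wells as intracellular ATP by luminescence, 30 min at room temperature after reagent addition.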

[18] = qHTS assay for cell viability of HEK293 cells (AID 743288); conditions: ATP luminescence (CellTiter-Glo), 18 h; max response: stronger effect = lower value; also: % is scaled to controls: 0 for no effect and ±100 for the full control effect; nearly all actives have a fitted effect of over 50% in size
Summary of the method: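 After 18 h compound exposure at 37 C, parental HEK293 cells (2,000/well) are lysed with CellTiter-Glo and luminescence is read following 30 min at room temperature.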

[19] = qHTS assay for cell viability of the p53RE-bla HCT-116 cell line (AID 743292); conditions: p53RE-bla HCT-116 viability, ATP luminescence, 16 h; series mostly up to 95 µM; also: % is scaled to controls: 0 for no effect and ±100 for the full control effect; nearly all actives have a fitted effect of over 55% in size
Summary of the method: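 CellSensor p53RE-bla HCT-116 cells, 4,000/well, preincubated 5 h at 37 C, then exposed to compounds in DMSO for 16 h at 37 C. Viability read as CellTiter-Glo luminescence (intracellular ATP) after 30 min at room temperature.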

CN=C=S
inactive: Potency [1] > 92 µM | Potency [2] > 92 µM | Potency [3] > 92 µM | activity change, negative = cytotoxicity [4] -7.58% | Potency [5] | Potency [6] | activity change, negative = cytotoxicity [7] -2.52% | caspase-3 activation [8] -1.9% | outcome [9] | outcome [10] | outcome [11] | outcome [12] | outcome [13] | outcome [14] | caspase-3 activation [15] -3.52% | outcome [16] | max response [17] 4% and -4.66% | max response [18] -4.04% and -6.57% | Potency [19]

C=CCOC(C)=O
inactive: Potency [1] > 92 µM | Potency [2] > 92 µM | Potency [3] > 92 µM | activity change, negative = cytotoxicity [4] -14.3% | Potency [5] | Potency [6] | activity change, negative = cytotoxicity [7] -1.33% | caspase-3 activation [8] 0.277% | outcome [9] | outcome [10] | outcome [11] | outcome [12] | outcome [13] | outcome [14] | caspase-3 activation [15] -7.63% | outcome [16] | max response [17] -12.1% | max response [18] -4.78% | Potency [19]

C=CC(C)=O
inactive: Potency [1] > 92 µM | Potency [2] > 92 µM | Potency [3] > 92 µM | activity change, negative = cytotoxicity [4] 3.67% | Potency [5] | Potency [6] | activity change, negative = cytotoxicity [7] 14% | caspase-3 activation [8] -0.622% | outcome [9] | outcome [10] | outcome [11] | outcome [12] | outcome [13] | outcome [14] | caspase-3 activation [15] -2.96% | outcome [16] | max response [17] 0.624% | max response [18] 0.318% | Potency [19]

c1ccc(OP(Oc2ccccc2)Oc2ccccc2)cc1
inactive: Potency [1] > 92 µM | Potency [2] > 92 µM | Potency [3] > 92 µM | activity change, negative = cytotoxicity [4] 6.82% | Potency [5] | Potency [6] | activity change, negative = cytotoxicity [7] 1.28% | caspase-3 activation [8] -1.12% | outcome [9] | outcome [10] | outcome [11] | outcome [12] | outcome [13] | outcome [14] | caspase-3 activation [15] 1.22% | outcome [16] | max response [17] 3.55% and -14.3% | max response [18] -13.6% and -7.52% | Potency [19]

C1CCC2CCCCC2C1 (centres undefined)
inactive: Potency [1] > 92 µM | Potency [2] > 92 µM | Potency [3] > 92 µM | activity change, negative = cytotoxicity [4] 2.93% | Potency [5] | Potency [6] | activity change, negative = cytotoxicity [7] -9.71% | caspase-3 activation [8] 1.3% | outcome [9] | outcome [10] | outcome [11] | outcome [12] | outcome [13] | outcome [14] | caspase-3 activation [15] -7.58% | outcome [16] | max response [17] 2.05% | max response [18] 0.933% | Potency [19]

C=CCOC(=O)c1ccccc1N
inactive: Potency [1] > 92 µM | Potency [2] > 92 µM | Potency [3] > 92 µM | activity change, negative = cytotoxicity [4] 1.61% | Potency [5] | Potency [6] | activity change, negative = cytotoxicity [7] -5.75% [at 91.7 µM] | caspase-3 activation [8] 0.746% | outcome [9] | outcome [10] | outcome [11] | outcome [12] | outcome [13] | outcome [14] | caspase-3 activation [15] 0.151% [at 91.7 µM] | outcome [16] | max response [17] 4.08% | max response [18] 8.68% | Potency [19]
